Laboratory results taken from PubChem BioAssay (EPA / NIEHS).
Records with an inconclusive call do not appear. Active and inactive are the calls of the source. How the source made its calls, unless noted: active means hit-call score of the fitted dose curve at least 0.9, where 1 is the maximum; inconclusive means response in the unintended direction; inactive means score below 0.9.

How the values were obtained:
[1] = TOX21_p53_BLA_p2_viability: Viability Assessment in the Tox21 HCT-116 p53 Agonism Beta-lactamase Assay, Phase 2 (AID 2283591);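 further: compound exposure lasted 16 h at 37 °C; actives lower the ATP signal meaning cytotoxicity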
Summary of the method: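 HCT-116 p53-bla cells (4000/well) rested 5 h at 37C, then received compounds in DMSO (217-fold dilution) for 16 h at 37C, 5% CO2. After the CCF4 read, CellTiter-Glo was added; ATP luminescence was read after 30 min at room temperature.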

[2] = molecular target: Cellular tumor antigen p53 (Homo sapiens) (UniProt P04637); experiment: TOX21_p53_BLA_p2_ratio: Tox21 HCT-116 p53 Agonism Beta-lactamase Assay, Ratio, Phase 2 (AID 2283592)
Summary of the method: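 HCT-116 cells with p53-responsive beta-lactamase reporter, 4000 cells/well, preincubated 5 h, then compound in DMSO (217-fold dilution) for 16 h at 37C. CCF4-AM substrate 2 h at room temperature; 460/530 nm emission ratio fitted upward versus DMSO.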

[3] = TOX21_p53_BLA_p3_viability: Viability Assessment in the Tox21 HCT-116 p53 Agonism Beta-lactamase Assay, Phase 3 (AID 2283593);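 further: cells exposed to compound for 16 h before reading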
Summary of the method: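 HCT-116 cells (4000/well) rested 5 h at 37C, then got DMSO compounds by pin tool (217-fold dilution) for 16 h at 37C, 5% CO2. After the bla read, CellTiter-Glo was added and luminescence read at 30 min, room temperature.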

[4] = molecular target: Cellular tumor antigen p53 (Homo sapiens) (UniProt P04637); experiment: TOX21_p53_BLA_p3_ratio: Tox21 HCT-116 p53 Agonism Beta-lactamase Assay, Ratio, Phase 3 (AID 2283596)
Summary of the method: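 HCT116 p53-bla cells (4000/well) given compound in DMSO (217-fold dilution) after 5 h, incubated 16 h at 37C. CCF4-AM substrate 2 h at room temperature; 460/530 nm emission ratio, gain fitted against DMSO.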

[5] = TOX21_p53_BLA_p4_viability: Viability Assessment in the Tox21 HCT-116 p53 Agonism Beta-lactamase Assay, Phase 4 (AID 2283597);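 further: hits lower the luminescence signal meaning cytotoxicity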
Summary of the method: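 HCT-116 p53-bla cells, 4000/well, dosed after 5 h attachment and incubated 16 h at 37 °C, 5% CO2. Viability from CellTiter-Glo ATP luminescence after 30 min at room temperature, taken after the beta-lactamase read; loss of signal indicates cytotoxicity.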

[6] = molecular target: Cellular tumor antigen p53 (Homo sapiens) (UniProt P04637); experiment: TOX21_p53_BLA_p5_ratio: Tox21 HCT-116 p53 Agonism Beta-lactamase Assay, Ratio, Phase 5 (AID 2283599)
Summary of the method: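 HCT-116 cells carrying a p53-inducible beta-lactamase reporter were seeded at 4000 cells/well and dosed after 5 h with compound in DMSO (217-fold dilution). After 16 h at 37C, CCF4-AM substrate was added for 2 h, and the 460/530 nm emission ratio was scored as gain-of-signal versus DMSO.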

[7] = TOX21_p53_BLA_p5_viability: Viability Assessment in the Tox21 HCT-116 p53 Agonism Beta-lactamase Assay, Phase 5 (AID 2283600)
Summary of the method: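 HCT-116 p53 beta-lactamase reporter cells, 4000/well, were exposed to compound (pin transfer, 217-fold dilution) for 16 hours at 37C. Cellular ATP was read by CellTiter-Glo luminescence after 30 min at room temperature.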

[8] = molecular target: Cellular tumor antigen p53 (Homo sapiens) (UniProt P04637); experiment: TOX21_p53_BLA_p4_ratio: Tox21 HCT-116 p53 Agonism Beta-lactamase Assay, Ratio, Phase 4 (AID 2283601)
Summary of the method: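 HCT116 cells carrying an inducible beta-lactamase reporter were plated at 4000 cells/well, rested 5 h, then exposed to compounds in DMSO (217-fold dilution) for 16 h at 37C. CCF4-AM substrate was loaded 2 h at room temperature; 460/530 nm emission ratio scored gain-of-signal versus DMSO.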

[9] = molecular target: Thyroid hormone receptor alpha (Rattus norvegicus) + Thyroid hormone receptor beta (Rattus norvegicus) (UniProt P18113+P63059); experiment: TOX21_TR_LUC_GH3_Antagonist_Followup: Tox21 GH3 Thyroid Hormone Receptor Antagonism Luciferase Follow-Up Assay (AID 2283942)
Summary of the method: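 Rat pituitary GH3 cells with a TRα/TRβ-driven luciferase reporter, 5 h attachment, then 15 concentrations (92 uM to 5nM final) plus 1.0 nM T3 agonist, 24 h at 37C/5% CO2. ONE-Glo luminescence; signal change fitted against DMSO baseline.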

THRB (gene 7068) [10] = molecular target: THRB (gene 7068) (UniProt P10828); experiment: TOX21_TRB_BLA_Antagonist_Followup_ratio: Tox21 Thyroid Hormone Receptor beta Antagonism Beta-lactamase (BLA) Follow-Up Assay, Ratio (AID 2283958)
Summary of the method: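 HEK293T cells with a GAL4-TRb LBD fusion and UAS-bla reporter, 3,000 cells/well in phenol red-free DMEM with 2% charcoal-stripped FBS. Exposed 18 h at 37C to 11 concentrations in triplicate; CCF4 460:530 nm ratio after 2 h, DMSO-referenced.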

[11] = TOX21_TRB_BLA_Antagonist_Followup_viability: Viability Assessment in the Tox21 Thyroid Hormone Receptor beta Antagonism Beta-lactamase (BLA) Follow-Up Assay (AID 2283961)
Summary of the method: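 HEK293T cells with GAL4-human TRβ LBD and UAS-bla reporter, 3,000 cells/well in 2% charcoal-stripped FBS medium; 11-point concentrations in triplicate, 18 h at 37C. Viability from ATP by CellTiter-Glo luminescence, 30 min RT, same plates.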

THRB (gene 7068) [12] = molecular target: THRB (gene 7068) (UniProt P10828); experiment: TOX21_TRB_COA_Antagonist_Followup_ratio: Tox21 Thyroid Hormone Receptor beta Antagonism through Coactivator Recruitment Follow-Up Assay, Ratio (AID 2283967)
Summary of the method: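 Cell-free TR-FRET coactivator recruitment with GST-tagged TRβ LBD (5.0 nM) and fluorescein-labeled SRC-2 peptide (200 nM) detected by terbium anti-GST antibody (2 nM). The 520:495 nm emission ratio was normalized to DMSO (0%) and T3 (100%).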

[13] = TOX21_TR_RXR_BLA_Antagonist_Followup_viability: Viability Assessment in the Tox21 Thyroid Hormone Receptor beta Retinoid X Receptor alpha (RXRa) Antagonism Beta-lactamase (BLA) Follow-Up Assay (AID 2283979)
Summary of the method: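 RXRa-UAS-bla HEK293T cells seeded 2,500/well in phenol red-free DMEM with 2% charcoal-stripped FBS, attached 5 h, then exposed to compounds at 11 concentrations in triplicate for 16 h at 37C/5% CO2. Viability read by CellTiter-Glo ATP luminescence; bidirectional fit versus DMSO.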

[14] = molecular target: Retinoic acid receptor RXR-alpha (Homo sapiens) (UniProt P19793); experiment: TOX21_TR_RXR_BLA_Antagonist_Followup_ratio: Tox21 Thyroid Hormone Receptor beta Retinoid X Receptor alpha (RXRa) Antagonism Beta-lactamase (BLA) Follow-Up Assay, Ratio (AID 2283972)
Summary of the method: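 RXRa-UAS-bla HEK293T cells, 2,500/well in phenol red-free DMEM with 2% charcoal-stripped FBS, 5 h attachment, then compounds (11 concentrations, triplicate) for 16 h at 37C; FRET-B/GCCF4-AM substrate 2 h RT; 460:530 nm ratio, loss of signal vs DMSO.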

[15] = CCTE_Harrill_HTTr_Viability_MCF7: CCTE's 6-hour Cell Viability Assessment for the High-Throughput Transcriptomics (HTTr) Platform, in MCF-7 cells cultured in DMEM + 10% fetal bovine serum, Harrill Lab (AID 2284010; active means hit-call score of the fitted dose curve at least 0.9, where 1 is the maximum; inactive means score below 0.9)
Summary of the method: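 MCF-7 cells in DMEM + 10% FBS, 384-well, exposed 6 h to an eight-point dilution series. Membrane integrity scored by high-content imaging of propidium iodide exclusion; bidirectional fit versus DMSO.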

[16] = CCTE_Harrill_HTTr_Apoptosis_MCF7: CCTE's 6-hour Apoptosis Assessment for the High-Throughput Transcriptomics (HTTr) Platform, in MCF-7 cells cultured in DMEM + 10% fetal bovine serum, Harrill Lab (AID 2284011; active means hit-call score of the fitted dose curve at least 0.9, where 1 is the maximum; inactive means score below 0.9)
Summary of the method: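 MCF-7 cells in DMEM + 10% FBS exposed 6 h to chemicals over an eight-point dilution series. Caspase-3/7 activation imaged by high-content CellEvent Green staining; fitted bidirectionally versus DMSO.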

[17] = CCTE_Harrill_HTTr_CellCount_MCF7: CCTE's Cell Proliferation Assessment for the High-Throughput Transcriptomics (HTTr) Platform, Harrill Lab (AID 2284012);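 further: intended direction is loss of nuclei count meaning fewer cells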
Summary of the method: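 MCF7 cells exposed 6 hours to an eight-point dilution series; Hoechst-stained nuclei counted by high-content imaging. Bidirectional curve fitting against DMSO baseline.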

Measured: AC50

Chain of THRB (gene 7068) (P10828 whole entry, looked up, the tested form may be a part): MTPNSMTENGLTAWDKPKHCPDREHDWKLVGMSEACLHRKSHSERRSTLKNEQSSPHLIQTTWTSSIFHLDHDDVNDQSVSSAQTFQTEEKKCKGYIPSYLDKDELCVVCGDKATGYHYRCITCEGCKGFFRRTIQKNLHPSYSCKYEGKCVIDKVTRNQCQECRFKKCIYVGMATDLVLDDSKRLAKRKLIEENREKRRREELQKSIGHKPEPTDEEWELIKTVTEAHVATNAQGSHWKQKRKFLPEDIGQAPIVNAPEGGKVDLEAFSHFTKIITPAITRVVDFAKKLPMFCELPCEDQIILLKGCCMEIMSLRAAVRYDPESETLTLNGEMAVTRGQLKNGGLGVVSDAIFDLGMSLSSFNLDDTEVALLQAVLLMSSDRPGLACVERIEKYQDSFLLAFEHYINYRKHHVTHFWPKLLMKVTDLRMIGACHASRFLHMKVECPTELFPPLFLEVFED
Chain of Cellular tumor antigen p53 (Homo sapiens) (P04637 whole entry, looked up): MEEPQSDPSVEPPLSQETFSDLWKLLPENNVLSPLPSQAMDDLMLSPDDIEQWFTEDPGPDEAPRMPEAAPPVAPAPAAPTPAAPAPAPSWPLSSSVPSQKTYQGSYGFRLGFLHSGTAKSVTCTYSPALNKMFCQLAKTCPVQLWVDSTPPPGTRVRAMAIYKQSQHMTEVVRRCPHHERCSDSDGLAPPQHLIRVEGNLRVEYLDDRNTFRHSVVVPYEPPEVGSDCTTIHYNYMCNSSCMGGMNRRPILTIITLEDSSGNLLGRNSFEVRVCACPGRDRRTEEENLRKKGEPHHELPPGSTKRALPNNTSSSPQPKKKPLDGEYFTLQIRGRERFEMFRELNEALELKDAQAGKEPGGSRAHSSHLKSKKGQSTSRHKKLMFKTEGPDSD
Chain of Retinoic acid receptor RXR-alpha (Homo sapiens) (P19793 whole entry, looked up): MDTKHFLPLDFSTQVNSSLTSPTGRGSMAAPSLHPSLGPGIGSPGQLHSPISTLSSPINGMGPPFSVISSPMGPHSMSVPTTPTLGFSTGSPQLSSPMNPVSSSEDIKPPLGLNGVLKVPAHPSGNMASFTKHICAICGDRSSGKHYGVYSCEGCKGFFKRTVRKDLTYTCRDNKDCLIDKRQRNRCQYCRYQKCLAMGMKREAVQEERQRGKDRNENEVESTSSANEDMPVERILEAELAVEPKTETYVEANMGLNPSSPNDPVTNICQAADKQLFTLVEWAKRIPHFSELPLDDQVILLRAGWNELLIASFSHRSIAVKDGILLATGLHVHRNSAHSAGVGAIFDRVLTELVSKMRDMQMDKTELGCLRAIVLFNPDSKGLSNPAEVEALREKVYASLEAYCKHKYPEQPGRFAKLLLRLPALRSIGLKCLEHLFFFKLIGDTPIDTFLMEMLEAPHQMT

CO[C@H]1C[C@@H]2CC[C@@H](C)[C@@](O)(O2)C(=O)C(=O)N2CCCC[C@H]2C(=O)O[C@H]([C@H](C)C[C@@H]2CC[C@@H](OCCO)[C@H](OC)C2)CC(=O)[C@H](C)/C=C(\C)[C@@H](O)[C@@H](OC)C(=O)[C@H](C)C[C@H](C)\C=C/C=C/C=C/1C
inactive: THRB (gene 7068) [10] | [11] | THRB (gene 7068) [12] | [13]
active: [1] 19.2 µM | [2] 17.9 µM | [3] 27.4 µM | [4] 40.2 µM | [5] 21.9 µM | [6] 21.9 µM | [7] 20.6 µM | [8] 23 µM | [9] 0.00976 µM

Cc1nc2ccccc2n1Cc1ccc(Cl)cc1
inactive: [1] | [2] | [3] | [4] | [5] | [6] | [7] | [8] | THRB (gene 7068) [10] | [11] | THRB (gene 7068) [12] | [14] | [13]

Clc1cccc(Cl)c1NC1=NCCN1
inactive: [1] | [2] | [3] | [4] | [5] | [6] | [7] | [8] | [15] | [16] | [17]
